The term AC50 denotes the midpoint of the concentration-response curve, whichever way the signal moves.

Molecules are shown by their SMILES. Inconclusive results are not listed. Calls of active or inactive are those of the source. How the source made its calls: active means hit-call score of the fitted dose curve at least 0.9, where 1 is the maximum; inconclusive means response in the unintended direction; inactive means score below 0.9.

We go through 37 molecules from PubChem BioAssay (EPA / NIEHS).

The nature of one assay: ACEA_AR_antagonist_AUC_viability: ACEA Biosciences xCELLigence Real-Time Cell Analysis on Androgen Receptor Antagonism for Viability (AID 2283776).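 Further: 22Rv1 human prostate cancer cells growing on impedance electrode plates; hits lower the growth signal relative to DMSO meaning cytotoxicity.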 The essentials: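 Impedance read-out (RT-CES): area under growth curve at 80 h post-dose, loss of signal scored vs DMSO baseline. 22Rv1 cells; 8-pt 1:4 series, top 100 uM final, ≤0.5% DMSO; biological duplicate.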
In the case of `CCC1COC(=O)O1` (configuration not stated), the call was inactive.
For the molecule `Oc1ccccc1Cc1ccccc1O`, the half-maximal activity concentration (AC50) was 1.48 µM (active).
Consider `CCCCCCCO`, for which the molecule was called inactive.
Still for that read-out and setting: the value for `CCCCCCOc1ccc(N)cc1` was “inactive”; that for `CCCCCCCOC(=O)c1ccc(O)cc1` was “inactive”; that for `COC(=O)c1ccccc1C` was “inactive”.
Still for that read-out and setting: with `CCCCCCO` the entry was “inactive”; with `CCOC(=O)C1=NOC(c2ccccc2)(c2ccccc2)C1`, “inactive”.
`O=C(O)c1ccc2c(c1)C(=O)OC2=O`: the molecule was called inactive.
On to `CCOC(=O)c1ccc(C)cc1`, for which the molecule was classed as inactive.
Still for that read-out and setting: the value for `CCCCCC(=O)OCC` was “inactive”.
Same read-out and setting: the value for `CCCCCCOC(=O)CCCCC(=O)OCCCCCC` was “inactive”; that for `CCCCCC[C@@H](O)C/C=C\CCCCCCCC(=O)OCC(O)CO` (some centres not stated) was “inactive”.

Another assay in a line: ACEA_ER_AUC_viability: ACEA Biosciences xCELLigence Real-Time Cell Analysis on Estrogen Receptor Agonism for Viability (AID 2283782).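 Further: hit means loss of impedance signal meaning reduced cell growth or viability.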 The essentials: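 Viability endpoint: reduced impedance area under the curve relative to DMSO, recorded by real-time electrode sensing over ~80 h of continuous exposure. Duplicate plates of T47D in hormone-depleted medium; eight concentrations, 1:4 dilutions, 100 uM maximum.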
`CCC1COC(=O)O1` (configuration not stated): the outcome was inactive.
For `CCC(C)c1ccccc1` (configuration not stated), the call was inactive.
Still for that read-out and setting: with `CC(C)[N+](C)(CCOC(=O)C1c2ccccc2Oc2ccccc21)C(C)C` the entry was “inactive”; with `CC(=O)CCC=C(C)C`, “inactive”; with `[Cl][Sc]([Cl])[Cl]`, “inactive”.
Same read-out and setting: with `CC(C)C(=O)OCCc1ccccc1` the entry was “inactive”.
Still for that read-out and setting: the value for `Cn1cccc1` was “inactive”.
On to `CC/C=C\C/C=C\C/C=C\CCCCCCCC(=O)OC`, for which the outcome was inactive.
On to `CCCCCCOc1ccc(N)cc1`, for which the AC50 is 86.8 µM (active).
On the same count and under the same terms, the value for `CC(=O)CCC1=C(C)CCCC1(C)C` was 81.5 µM (active).
Consider `Nc1cccc(N)n1`, for which the call was inactive.
Regarding `CCCCCCCOC(=O)c1ccc(O)cc1`, the AC50 was 24.1 µM (active).
In the case of `COC(=O)c1ccccc1C`, the outcome was inactive.
With `COc1ccc(C(=O)/C(Br)=C\C(=O)O)cc1`, the AC50 is 29.2 µM (active).
For the molecule `CCCCCCO`, the result was inactive.
Regarding `C/C=C/C=C/CCCCCCCO`, the concentration at half-maximal activity (AC50) was 79.4 µM (active).
Same read-out and setting: with `CCOC(=O)/C=C\C(=O)OCC` the figure was 82.6 µM (active).
As to `Cc1noc(NS(=O)(=O)c2ccc(N)cc2)c1C`, the molecule was called inactive.
For the molecule `Cc1c[nH]c(=O)[nH]c1=O`, the AC50 is 68.6 µM (active).
As to `CCOC(=O)C1=NOC(c2ccccc2)(c2ccccc2)C1`, the call was inactive.
Still for that read-out and setting: the value for `O=C(O)c1ccc2c(c1)C(=O)OC2=O` was “inactive”.
Take `CC(C)=NNC(N)=S`: the AC50 is 82.4 µM (active).
For the molecule `CCOC(=O)OC(=O)OCC`, the outcome was inactive.
Still for that read-out and setting: with `CO[Si](CCCS)(OC)OC` the entry was “inactive”; with `CCOC(=O)c1ccc(C)cc1`, “inactive”; with `O=C(O)CCCC(=O)O`, “inactive”.
Same read-out and setting: the value for `CCCCCC(=O)OCC` was “inactive”; that for `Nc1ccc(C(=O)OCCCOC(=O)c2ccc(N)cc2)cc1` was “inactive”; that for `CCCCCC[C@@H](O)C/C=C\CCCCCCCC(=O)OCC(O)CO` (some centres not stated) was “inactive”.
For the molecule `Oc1c(Cl)cc(Cl)c(Cl)c1Cl`, the half-maximal activity concentration (AC50) is 90.9 µM (active).
Same read-out and setting: the value for `CC(C)CC(=O)OCc1ccccc1` was 50 µM (active).
As for `CCCCCCCCCCCCC`, the outcome was inactive.
As to `C=CC(C)(CCC=C(C)C)OC(=O)C=Cc1ccccc1` (configuration not stated), the AC50 was 83.6 µM (active).
`CC(CC(C)C)=NO`: the result was inactive.
